We go through 40 molecules from PubChem BioAssay (Tox21).

Unmarked numbers belong to inactive results. The source made the active and inactive calls. Calls come from the whole dose curve.
% is set by controls: 0 for no effect and ±100 for the full control effect.

Chain of Gonadotropin-releasing hormone receptor (Homo sapiens) (P30968 whole entry, looked up): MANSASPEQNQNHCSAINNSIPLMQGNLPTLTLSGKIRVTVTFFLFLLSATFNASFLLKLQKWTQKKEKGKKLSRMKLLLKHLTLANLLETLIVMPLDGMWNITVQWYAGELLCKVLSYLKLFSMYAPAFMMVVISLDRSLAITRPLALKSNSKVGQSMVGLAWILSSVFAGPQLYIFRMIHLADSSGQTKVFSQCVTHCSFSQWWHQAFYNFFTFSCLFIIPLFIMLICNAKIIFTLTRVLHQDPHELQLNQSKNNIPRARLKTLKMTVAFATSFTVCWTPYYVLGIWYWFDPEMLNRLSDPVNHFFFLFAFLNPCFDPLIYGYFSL

The target of this experiment is Gonadotropin-releasing hormone receptor (Homo sapiens) (UniProt P30968). As to the kind of experiment: Human gonadotropin-releasing hormone receptor (GnRHR) small molecule agonists, calcium flux assay in GnRHR-HEK293 cells (AID 1920063). Note: nearly all actives have a fitted effect of over 35% in size. Conditions: calcium flux fluorescence, agonist mode; series mostly up to 57.6 µM; activity change: at the top concentration. The source says:
National Center for Advancing Translational Sciences [NCATS]
Division of Preclinical Innovation [DPI]
U.S. Environmental Protection Agency [EPA]
National Institutes of Environmental Health Sciences [NIEHS]
National Toxicology Program [NTP]
U.S. Food and Drug Administration [FDA]
Gonadotropin-releasing hormone receptor (GnRHR) is a G-protein-coupled receptor (GPCR) and acts (through phospholipase C) to increase intracellular inositol trisphosphate and then release intracellular calcium stores. Cell-based GnRHR-Hek293 calcium influx assay is using HEK293 cells that have been genetically engineered to express the human GnRHR, which activity can be measured by calcium signaling. A compound/drug can activate (agonist) GnRHR that can be monitored by levels of intracellular calcium.
GnRHR-HEK293 cells developed by Codex Corp contain human GnRHR reporter gene, which was stably integrated into HEK 293 cells. The compound activation can be detected by fluorescence intensity via calcium flux assay. This cell line has been used to screen the Tox21 10K compound library to identify GnRHR agonists.
GnRHR-Hek293 cells were dispensed at 1500cells/4uL/well in 1536-well black wall/clear bottom plates using a multidrop dispenser. After the assay plates were incubated at a 37 C/5% CO2 incubator for 18 hours, 4 uL of Calcium Dye Solution was added to each well. The plates were incubated at 37 C for 1 hour. For agonist mode, 23 nL of compounds dissolved in DMSO, positive controls or DMSO only was transferred to the assay plate by a pin tool station. The fluorescence intensity in the plates was measured using FDSS 7000EX kinetic plate reader with a filter set of Ex/Em=480/540 for 3 min at 1 sec intervals. Each test compound was measured at 15 concentrations and in triplicates.
Take `CC(C)c1cc2c(cc1S(=O)(=O)O)[C@@]1(C)CCC[C@@](C)(C(=O)O)[C@@H]1CC2`: the “activity change” value is -1.13% [at 26.4 µM, hits give high values].
The same measure, in the same setting: the figure for `CCCCCCCC(OC)OC` is 0.521% [at 26.4 µM, hits give high values].
Same read-out and setting: the figure for `[O-][n+]1ccc(Cl)cc1` is -0.422%.
Take `CCCOCCO`: the Potency entry was “inactive”.
Consider `CCCC(=O)C(C)=O`, for which the “activity change” value was -0.0785%.
Regarding `C=CCS(=O)(=O)O`, the “activity change” value is 0.411%.
On the same count and under the same terms, the figure for `CCc1cccc(CC)c1NC(=O)C(=O)O` is -0.558%.
Turning to `Cn1c(=O)c2c(ncn2C)n(C)c1=O`, the Potency entry was “inactive”.
In the case of `O=C1c2ccccc2CCc2ccccc21`, the Potency result was “inactive”.
With `COc1cccc(OC)c1O`, the “activity change” value is -0.557%.
Same read-out and setting: in the case of `CC1CCC(C(C)(C)S)C(=O)C1` (stereo not given) it was 0.0601%.
On the same count and under the same terms, the figure for `O=C(O)c1ccc(OCCCOc2ccc(C(=O)O)cc2)cc1` is -1.29% [at 26.4 µM, hits give high values]; for `CC(=O)Nc1ccc(N=Nc2cc(C)ccc2O)cc1` it is -0.0446%; for `O=c1[nH]c(=O)c2cn[nH]c2[nH]1` it is 0.0026%.
Still for that read-out and setting: the figure for `Cc1ccc(C)o1` is -0.948%; for `COS(=O)(=O)O` it is -1.56%; for `Cc1cc(O)cc2c1O[C@](C)(CCC[C@H](C)CCC[C@H](C)CCCC(C)C)CC2` it is 0.557% [at 26.4 µM, hits give high values].
Regarding `CCOc1c(N2CCOCC2)cnn(C)c1=O`, the “activity change” value is -2.04% [at 26.4 µM, hits give high values].
Consider `CCOc1ccc(Cc2nccc3cc(OCC)c(OCC)cc23)cc1OCC`, for which the “activity change” value is -0.0181% [at 26.4 µM, hits give high values].
In the case of `Cc1ccc(C(C)(C)C)cc1`, the Potency entry was “inactive”.
Same read-out and setting: in the case of `COc1ccc(N)c(OC)c1` it was “inactive”.
With `COc1cc(C(=O)NCc2ccc(OCCN(C)C)cc2)cc(OC)c1OC`, the “activity change” value is 0.758% [at 26.4 µM, hits give high values].
The same measure, in the same setting: in the case of `CCCCNc1ccccc1` it was -0.657%.
On the same count and under the same terms, the figure for `CCCOC(=O)C(C)O` (stereo not given) is 0.34%; for `CCOC(OCC)C(=O)c1ccccc1` it is -1.15%.
On the same count and under the same terms, the figure for `CC(=O)OCCc1ccccc1` is 0.0968%.
In the case of `O=C(C(=O)c1ccccc1)c1ccccc1`, the “activity change” value was -0.061%.
Same read-out and setting: in the case of `CCCCCCOC(=O)CC` it was -1.43%.
In the case of `CCCCCOC(C)=O`, the Potency result is “inactive”.
As to `CCCCCCN`, the “activity change” value was 1.73%.
On to `CC(=O)NC(Cc1ccccc1)C(=O)O` (stereo not given), for which the “activity change” value is -0.141% [at 26.4 µM, hits give high values].
Regarding `C=CC(=O)NCOCCCC`, the Potency entry was “inactive”.
Turning to `O=C(/N=N/C(=O)OCc1ccccc1)OCc1ccccc1`, the “activity change” value was -0.729%.
On the same count and under the same terms, in the case of `Cc1ccccc1S(N)(=O)=O` it was 0.545%.
Same read-out and setting: in the case of `CCC(CO)(CO)CO` it was -0.131%.
Still for that read-out and setting: in the case of `CC(C)(C)C(=O)C(Oc1ccc(Cl)cc1)n1ccnc1` (stereo not given) it was -0.16% [at 26.4 µM, hits give high values]; in that of `O=C[C@H](O)[C@@H](O)[C@H](O)[C@H](O)CO`, 1.8%.
Turning to `COc1ccc2c(c1)CCCC2=O`, the “activity change” value was -0.0919% [at 26.4 µM, hits give high values].
On to `Cc1ccccc1S(=O)(=O)O`, for which the “activity change” value is 0.416%.
Same read-out and setting: in the case of `C1COCCO1` it was -0.0363%.
